Test results as given in PubChem BioAssay (NCATS).
Where “and” joins values, the source holds several entries; their conditions need not be identical. Identical values can stand only once. Inconclusive results are not listed. Some compounds were tested as several samples or in several runs, with calls that do not always agree. Calls of active or inactive are those of the source. Calls follow the shape of the dose curve; as a rule, active = well fitted curve in the direction sought with a large enough effect; inconclusive = small, poorly fitted or top-dose-only effect, or another doubt; inactive = no such curve, though single readings can be large; an effect the other way counts as inactive or inconclusive.

Experiments:
MKL-1 = experiment: qHTS assay to identify novel small-molecules to repurpose for Merkel cell carcinoma treatment (AID 1296009); conditions: MCC and control cell lines, CellTiter-Glo viability, 72 h; series mostly up to 46 µM; also: nearly all actives have a fitted effect of over 60% in size; also: potency is read from the fitted curve at half-maximal effect
In short: (§1)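 Luminescence from CellTiter-Glo, read 10 min after addition at room temperature, reported viability following a 72 hr, 37 degree celsius treatment with NPC or MIPE compounds in titration; values normalized to plate controls.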

MKL-2 = experiment: as above; conditions: MCC and control cell lines, CellTiter-Glo viability, 72 h; series mostly up to 46 µM
In short: as §1

NIH3T3 = experiment: as above; conditions: MCC and control cell lines, CellTiter-Glo viability, 72 h; at 44.8 µM (top of the series) unless noted
In short: as §1

UISO = experiment: as above; conditions: MCC and control cell lines, CellTiter-Glo viability, 72 h; series mostly up to 46 µM
In short: as §1

WaGa = experiment: as above; conditions: MCC and control cell lines, CellTiter-Glo viability, 72 h; series mostly up to 46 µM
In short: as §1

C33A = experiment: Primary qHTS to identify gynecologic anti-cancer compounds using libraries of approved drugs and bioactive compounds (AID 1345084); conditions: Gynecologic cancer cell panel viability, ATPlite luminescence, 48 h; series mostly up to 57.5 µM; also: nearly all actives have a fitted effect of over 55% in size
In short: (§2)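 Cells, 1,000 per well, plated 16 h, then exposed 48 h at 37 C to compounds. Viability by ATPlite luminescence after 15 min at room temperature.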

CAOV3 = experiment: as above; conditions: Gynecologic cancer cell panel viability, ATPlite luminescence, 48 h; series mostly up to 57.5 µM
In short: as §2

CASKI = experiment: as above; conditions: Gynecologic cancer cell panel viability, ATPlite luminescence, 48 h; series mostly up to 57.5 µM
In short: as §2

Es-2 = experiment: as above; conditions: Gynecologic cancer cell panel viability, ATPlite luminescence, 48 h; series mostly up to 57.5 µM
In short: as §2

Hek293T = experiment: as above; conditions: Gynecologic cancer cell panel viability, ATPlite luminescence, 48 h, control line for the selectivity index; series mostly up to 57.5 µM
In short: as §2

JEG-3 = experiment: as above; conditions: Gynecologic cancer cell panel viability, ATPlite luminescence, 48 h; series mostly up to 57.5 µM
In short: as §2

OV90 = experiment: as above; conditions: Gynecologic cancer cell panel viability, ATPlite luminescence, 48 h; series mostly up to 57.5 µM
In short: as §2

PA-1 = experiment: as above; conditions: Gynecologic cancer cell panel viability, ATPlite luminescence, 48 h; series mostly up to 57.5 µM
In short: as §2

SKOV3 = experiment: as above; conditions: Gynecologic cancer cell panel viability, ATPlite luminescence, 48 h; series mostly up to 57.5 µM
In short: as §2

Tov-21-G = experiment: as above; conditions: Gynecologic cancer cell panel viability, ATPlite luminescence, 48 h; series mostly up to 57.5 µM
In short: as §2

Tov112D = experiment: as above; conditions: Gynecologic cancer cell panel viability, ATPlite luminescence, 48 h; series mostly up to 57.5 µM
In short: as §2

[1] = Drug repurposing screens with cells derived from glioblastoma tumor samples (AID 1345199); conditions: GBM patient neurospheres viability, ATP luminescence, 48 h; also: nearly all actives have a fitted effect of over 40% in size; also: potency is read from the fitted curve at half-maximal effect
In short: (§3)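 Primary testing used CD133+ neurospheres from four GBM patients, seven concentrations, 48 h exposure and ATP-based viability; confirmation added three slower-growing patient lines.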

astro = experiment: as above; conditions: viability, ATP luminescence, 48 h; series mostly up to 45.9 µM
In short: as §3

HeLa = experiment: Primary qHTS to identify gynecologic anti-cancer compounds using libraries of approved drugs and bioactive compounds (AID 1345084); conditions: Gynecologic cancer cell panel viability, ATPlite luminescence, 48 h; series mostly up to 57.5 µM; also: nearly all actives have a fitted effect of over 55% in size
In short: as §2

[2] = at 46.1 µM (top of the series), tumour line C
[3] = at 45.9 µM (top of the series), tumour line B
[4] = at 45.9 µM (top of the series), tumour line D
[5] = at 46 µM (top of the series), tumour line A
[6] = at 20 µM (top of the series), tumour line C
[7] = at 21.2 µM (top of the series), tumour line B
[8] = at 21.2 µM (top of the series), tumour line D
[9] = at 21.3 µM (top of the series), tumour line A
% is scaled to controls: 0 for no effect and ±100 for the full control effect.

CCCOc1ccc(C(=O)OCCN(CC)CC)cc1N
inactive: Potency (MKL-1) | Potency (MKL-2) | outcome (NIH3T3) | Potency (UISO) | Potency (WaGa) | Potency (C33A) | Potency (CAOV3) | Potency (CASKI) | Potency (Es-2) | Potency (Hek293T) | Potency (JEG-3) | Potency (OV90) | Potency (PA-1) | Potency (SKOV3) | Potency (Tov-21-G) | Potency (Tov112D) | activity, negative = cell killing [1, 2] -16.2% | Potency (astro)
active: Potency ([1]; tumour line A) 14.1 µM

CCCc1cc(C(N)=S)ccn1
inactive: Potency (MKL-1) | Potency (MKL-2) | Potency (UISO) | Potency (WaGa) | Potency (C33A) | Potency (CAOV3) | Potency (CASKI) | Potency (Es-2) | Potency (HeLa) | Potency (Hek293T) | Potency (JEG-3) | Potency (OV90) | Potency (PA-1) | Potency (SKOV3) | Potency (Tov-21-G) | Potency (Tov112D) | activity, negative = cell killing [1, 3] -7.71% | activity, negative = cell killing [1, 4] -14.3% | activity, negative = cell killing [1, 2] 5.43%

CN1CCN(c2c(F)cc3c(=O)c(C(=O)O)cn4c3c2OCN4C)CC1
inactive: Potency (MKL-1) | Potency (MKL-2) | Potency (UISO) | Potency (WaGa) | Potency (C33A) | Potency (CAOV3) | Potency (CASKI) | Potency (Es-2) | Potency (HeLa) | Potency (Hek293T) | Potency (JEG-3) | Potency (OV90) | Potency (PA-1) | Potency (SKOV3) | Potency (Tov-21-G) | Potency (Tov112D) | activity, negative = cell killing [1, 3] 0.422% | activity, negative = cell killing [1, 4] -17.1% | activity, negative = cell killing [1, 5] -24% | activity, negative = cell killing [1, 2] 18%

CCN(CC)CC#CCOC(=O)C(O)(c1ccccc1)C1CCCCC1 (stereo unspecified)
inactive: Potency (MKL-1) | Potency (MKL-2) | outcome (NIH3T3) | Potency (UISO) | Potency (WaGa) | activity, negative = cell killing [1, 3] -22.3% | Potency (astro)
active: Potency ([1]; tumour line A) 10 µM | Potency ([1]; tumour line C) 20.6 µM

COC(c1ccccc1)(c1ccccc1)[C@H](Oc1nc(C)cc(C)n1)C(=O)O
inactive: Potency (MKL-1) | Potency (MKL-2) | outcome (NIH3T3) | Potency (UISO) | Potency (WaGa) | Potency (C33A) | Potency (CAOV3) | Potency (CASKI) | Potency (Es-2) | Potency (Hek293T) | Potency (JEG-3) | Potency (OV90) | Potency (PA-1) | Potency (SKOV3) | activity, negative = cell killing [1, 3] -11% | activity, negative = cell killing [1, 4] -22.7% | activity, negative = cell killing [1, 5] -16.8% | activity, negative = cell killing [1, 2] 2.92% | Potency (astro)

COc1ccccc1OCC(O)COC(N)=O (stereo unspecified)
inactive: Potency (MKL-1) | Potency (MKL-2) | Potency (UISO) | Potency (WaGa) | Potency (C33A) | Potency (CAOV3) | Potency (CASKI) | Potency (Es-2) | Potency (HeLa) | Potency (Hek293T) | Potency (JEG-3) | Potency (OV90) | Potency (PA-1) | Potency (SKOV3) | Potency (Tov-21-G) | Potency (Tov112D) | activity, negative = cell killing [1, 6] -0.35% | activity, negative = cell killing [1, 7] -3.25% | activity, negative = cell killing [1, 8] -10.3% | activity, negative = cell killing [1, 9] -18%

CC(C)C1CCC(C(=O)N[C@H](Cc2ccccc2)C(=O)O)CC1 (stereo partly specified)
inactive: Potency (MKL-1) | Potency (MKL-2) | Potency (UISO) | Potency (WaGa) | Potency (C33A) | Potency (CAOV3) | Potency (CASKI) | Potency (Es-2) | Potency (HeLa) | Potency (Hek293T) | Potency (JEG-3) | Potency (OV90) | Potency (PA-1) | Potency (SKOV3) | Potency (Tov-21-G) | Potency (Tov112D) | activity, negative = cell killing [1, 3] -7.58% | activity, negative = cell killing [1, 4] 5.65% | activity, negative = cell killing [1, 5] -15.4% | activity, negative = cell killing [1, 2] -13.4%

O=P(O)(O)C(O)(Cc1cccnc1)P(=O)(O)O
inactive: Potency (MKL-1) | Potency (MKL-2) | outcome (NIH3T3) | Potency (UISO) | Potency (WaGa) | Potency (C33A) | Potency (CAOV3) | Potency (CASKI) | Potency (Es-2) | Potency (Hek293T) | Potency (JEG-3) | Potency (OV90) | Potency (PA-1) | Potency (SKOV3) | Potency (Tov-21-G) | Potency (Tov112D) | activity, negative = cell killing [1, 3] -9.54% | activity, negative = cell killing [1, 4] -7.26% | activity, negative = cell killing [1, 2] 2.44% | Potency (astro)

O=c1cc(O)c(Cl)c[nH]1
inactive and 8.33 µM (active): Potency (WaGa)
inactive: Potency (MKL-1) | Potency (MKL-2) | outcome (NIH3T3) | Potency (UISO) | Potency (C33A) | Potency (CAOV3) | Potency (CASKI) | Potency (Es-2) | Potency (Hek293T) | Potency (JEG-3) | Potency (OV90) | Potency (SKOV3) | Potency (Tov-21-G) | Potency (Tov112D) | activity, negative = cell killing [1, 3] -16% | activity, negative = cell killing [1, 4] 7.88% | activity, negative = cell killing [1, 5] -15.8% | activity, negative = cell killing [1, 2] -29.9% | Potency (astro)

Cc1cccc(Nc2ccncc2S(=O)(=O)NC(=O)NC(C)C)c1
inactive: Potency (MKL-1) | Potency (MKL-2) | Potency (UISO) | Potency (WaGa) | Potency (C33A) | Potency (CAOV3) | Potency (CASKI) | Potency (Es-2) | Potency (HeLa) | Potency (Hek293T) | Potency (JEG-3) | Potency (OV90) | Potency (PA-1) | Potency (SKOV3) | Potency (Tov-21-G) | Potency (Tov112D) | activity, negative = cell killing [1, 6] -12.8% | activity, negative = cell killing [1, 7] -1.96% | activity, negative = cell killing [1, 8] -26% | activity, negative = cell killing [1, 9] -11%

OC(Cn1cncn1)(Cn1cncn1)c1ccc(F)cc1F
inactive: Potency (MKL-1) | Potency (MKL-2) | Potency (UISO) | Potency (WaGa) | Potency (C33A) | Potency (CAOV3) | Potency (CASKI) | Potency (Es-2) | Potency (HeLa) | Potency (Hek293T) | Potency (JEG-3) | Potency (OV90) | Potency (PA-1) | Potency (SKOV3) | Potency (Tov-21-G) | Potency (Tov112D) | activity, negative = cell killing [1, 3] -6.67% | activity, negative = cell killing [1, 4] -19.6% | activity, negative = cell killing [1, 5] -17.5% | activity, negative = cell killing [1, 2] -6.89% | Potency (astro)

CCOCC(O)COc1ccc(NC(=O)CC[S+](C)C)cc1 (stereo unspecified)
inactive: Potency (MKL-1) | Potency (MKL-2) | Potency (UISO) | Potency (WaGa) | Potency (C33A) | Potency (CAOV3) | Potency (CASKI) | Potency (Es-2) | Potency (HeLa) | Potency (Hek293T) | Potency (JEG-3) | Potency (OV90) | Potency (PA-1) | Potency (SKOV3) | Potency (Tov-21-G) | Potency (Tov112D) | activity, negative = cell killing [1, 3] -7.04% | activity, negative = cell killing [1, 4] -30.9% | activity, negative = cell killing [1, 5] -26.7% | activity, negative = cell killing [1, 2] -28.1%

NC(=O)c1ccc2[nH]ccc2c1
inactive: Potency (MKL-1) | Potency (MKL-2) | Potency (UISO) | Potency (WaGa)
